Measured values published in PubChem BioAssay (NCATS).
“And” between values parts separate entries of the source, which are not always exact repeats. Identical values can stand only once. Inconclusive results are not listed. Entries that show only a call come without a potency. Unmarked numbers belong to inactive results. The source made the active and inactive calls. Calls follow the shape of the dose curve; as a rule, active = well fitted curve in the direction sought with a large enough effect; inconclusive = small, poorly fitted or top-dose-only effect, or another doubt; inactive = no such curve, though single readings can be large; an effect the other way counts as inactive or inconclusive.

Legend:
[1] = Viability qHTS for spleen associated tyrosine kinase inhibitor (SYKi) naive MV4-11 cells (AID 1963823); also: nearly all actives have a fitted effect of over 40% in size
Summary of the method: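 Compounds were dispensed acoustically onto plates, MV4-11 cells (SYKi-naive) added at 500 per well, and plates incubated 72 hr at 37 C. CellTiter-Glo was added and luminescence measured after 10 min.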

[2] = Viability qHTS for spleen associated tyrosine kinase inhibitor (SYKi) drug resistant MV4-11 cells (AID 1963824); also: nearly all actives have a fitted effect of over 35% in size
Summary of the method: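 SYK inhibitor-resistant MV4-11 AML cells, 500 per well, added to predispensed compounds and incubated 72 hr at 37 C, 5% CO2. Viability measured by CellTiter-Glo luminescence after 10 min at room temperature.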

[3] = Quantitative highthroughput screen to assess conditional lethalithy of NOMO1 cells grown in RPMI1640 with untreated serum (RPMI+s) (AID 1963876); also: nearly all actives have a fitted effect of over 35% in size
Summary of the method: (§1)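 Each medium arm—HPLM with 10% dialyzed FBS, or RPMI1640 with 5 mM glucose and 10% untreated or dialyzed FBS—was screened against an 11-point, 3-fold compound titration for 48 h at 37 °C, with CellTiter-Glo luminescence as endpoint.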

[4] = Quantitative highthroughput screen to assess conditional lethalithy of NOMO1 cells grown in RPMI1640 with dialyzed fetal bovine serum (RPMI+ds) (AID 1963877); also: nearly all actives have a fitted effect of over 30% in size; as to Viability: series mostly up to about 46 µM
Summary of the method: as §1

[5] = Quantitative highthroughput screen to assess conditional lethalithy of NOMO1 cells grown in Human Plasma-Like Medium with dialyzed fetal bovine serum (HPLM+ds) (AID 1963878); also: nearly all actives have a fitted effect of over 35% in size
Summary of the method: as §1

[6] = Quantitative highthroughput screen to assess conditional lethalithy of P12 Ichikawa cells grown in Human Plasma-Like Medium with dialyzed fetal bovine serum (HPLM+ds) (AID 1963879); conditions: Potency: viability; also: nearly all actives have a fitted effect of over 35% in size; as to Viability: series mostly up to about 46 µM
Summary of the method: as §1

[7] = Quantitative highthroughput screen to assess conditional lethalithy of P12 Ichikawa cells grown in RPMI1640 with dialyzed fetal bovine serum (RPMI+ds) (AID 1963880); conditions: Potency: P12-Ichikawa viability; also: nearly all actives have a fitted effect of over 35% in size
Summary of the method: as §1

[8] = Quantitative highthroughput screen to assess conditional lethalithy of P12 Ichikawa cells grown in RPMI1640 with untreated serum (RPMI+s) (AID 1963881); conditions: Potency: viability; also: nearly all actives have a fitted effect of over 35% in size; as to Viability: series mostly up to about 46 µM
Summary of the method: as §1

[9] = Quantitative highthroughput screen to assess conditional lethalithy of SEM cells grown in Human Plasma-Like Medium with dialyzed fetal bovine serum (HPLM+ds) (AID 1963882); also: nearly all actives have a fitted effect of over 35% in size; as to Viability: series mostly up to about 46 µM
Summary of the method: as §1

[10] = Quantitative highthroughput screen to assess conditional lethalithy of SEM cells grown in RPMI1640 with unreated serum (RPMI+s) (AID 1963883); also: nearly all actives have a fitted effect of over 35% in size
Summary of the method: as §1

[11] = Cellular viability qHTS for adrenocortical cancer (ACC) cell line SW-13 (AID 1963989); conditions: SW-13 ACC cells viability, CellTiter-Glo, 48 h; activity (max response): hits give low values; also: nearly all actives have a fitted effect of over 65% in size;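 as to activity (max response): cells grown in serum-free medium with ITS supplement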
Summary of the method: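 Viability was read as CellTiter-Glo luminescence after 48 h compound treatment (up to 46 uM final) of SW-13 cells grown serum-free; titration curves were fit with a four-parameter logistic model to give IC50 and efficacy.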

[12] = Cellular viability qHTS for adrenocortical cancer (ACC) cell line NCI-H295R (AID 1963990); also: nearly all actives have a fitted effect of over 60% in size
Summary of the method: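 CellTiter-Glo ATP luminescence, read 48 h after compound addition, measured viability of NCI-H295R adrenocortical cells grown serum-free with ITS. Final concentrations spanned up to 46 uM. Data normalized to DMSO and doxorubicin, fitted for IC50 and maximal response.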

[13] = Quantitative highthroughput screen to assess conditional lethalithy of SEM cells grown in RPMI1640 with dialyzed fetal bovine serum (RPMI+ds) (AID 1963884); also: nearly all actives have a fitted effect of over 35% in size; as to Viability: series mostly up to about 46 µM
Summary of the method: as §1
Potency is read from the fitted curve at half-maximal effect.

SMILES	Potency [1]	Potency [2]	Potency [3]	Potency [4]	Potency [5]	Potency [6]	Potency [7]	Potency [8]	Potency [9]	Potency [10]	Potency [11]	Potency [12]	Potency [13]	activity (max response) [11]
Cc1cnc(Nc2ccc(OCCN3CCCC3)cc2)nc1Nc1cccc(S(=O)(=O)NC(C)(C)C)c1	146 nM (active) and 186 nM (active)	366 nM (active) and 417 nM (active)	inactive	inactive	inactive	inactive	inactive	inactive	10.5 µM (active)	inactive	12.6 µM (active)	10 µM (active)		
CCCCCCCCc1ccc(CCC(N)(CO)CO)cc1	5.17 µM (active)	4.61 µM (active)	18.7 µM (active)	23.5 µM (active)	14.8 µM (active)	23.5 µM (active)	18.7 µM (active)	18.7 µM (active)	23.5 µM (active)			7.08 µM (active)		
CCOC(=O)Nc1ccc(NCc2ccc(F)cc2)nc1N	14.8 µM (active)	16.6 µM (active)	inactive	inactive	inactive	inactive	inactive	inactive	inactive			inactive	inactive	
COc1ccc2c(c1)c(CC(=O)O)c(C)n2C(=O)c1ccc(Cl)cc1	inactive	inactive	inactive	inactive	inactive	inactive	inactive		inactive	inactive		inactive	inactive	-9.65% and -2.21%
NC(=O)Cc1cccc(C(=O)c2ccccc2)c1N	inactive	inactive	inactive	inactive	inactive	inactive	inactive	inactive						0.0063%
COc1cc(N2CCC(O)CC2)ccc1Nc1cc(Nc2ccccc2S(=O)(=O)C(C)C)c2cc[nH]c2n1	16.4 µM (active) and 10.5 µM (active)	20.6 µM (active) and 14.8 µM (active)	inactive	inactive	inactive	inactive	inactive	inactive				inactive		-1.42%
c1ccc2c(CCNc3ccc(Nc4ccncc4)cc3)c[nH]c2c1	1.16 µM (active) and 525 nM (active)	731 nM (active) and 590 nM (active)	16.6 µM (active)	18.7 µM (active)	14.8 µM (active)	23.5 µM (active)	20.9 µM (active)		0.935 µM (active)	0.372 µM (active)	1.58 µM (active)	3.55 µM (active)	0.833 µM (active)	
Cc1n[nH]c(C)c1Cc1sc2c(c1C(=O)N1C[C@H](O)CO1)c(=O)n(C)c(=O)n2CC(C)C	inactive	inactive	inactive	inactive	inactive	inactive	inactive	inactive					inactive	15%
C[C@@H](NCc1cc2ccccc2[nH]1)c1cccc2ccccc12	6.61 µM (active)	7.42 µM (active)	inactive	inactive	inactive	inactive	inactive	inactive			25.1 µM (active)	12.6 µM (active)		
O=c1[nH]nc(OCCCc2ccc(Cl)cc2)c(NCc2cccnc2)c1Br	4.11 µM (active)	4.11 µM (active)	11.8 µM (active)	5.9 µM (active)	2.96 µM (active)	5.9 µM (active)	5.26 µM (active)		0.743 µM (active)	6.62 µM (active)	7.94 µM (active)		14.8 µM (active)	
